# Inconclusive results are not listed. Entries that show only a call come without a potency. The source made the active and inactive calls. Calls follow the shape of the dose curve; as a rule, active = well fitted inhibition curve with a large enough effect; inconclusive = small, poorly fitted or top-dose-only effect; inactive = no such curve, though single readings can be large or run the other way.
# Target: Coelenterazine h 2-monooxygenase (Renilla reniformis) (UniProt P27652)
# Assay: qHTS Assay for Inhibitors of Sea Pansy Luciferase from the GSK Published Protein Kinase Inhibitor Set
# Conditions: purified Renilla luciferase, luminescence; series mostly up to 57.5 µM
# Summary of the method: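 Purified R. reniformis luciferase (1 nM final) with 5 uM coelenterazine h in 50 mM Tris acetate pH 7.5, 100 uM NaCl, 0.01% Tween-20, 0.05% BSA. A titration, about 60 uM to 300 pM; luminescence read after about 2 min.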
# Potency is read from the fitted curve at half-maximal effect.
# Chain of Coelenterazine h 2-monooxygenase (Renilla reniformis) (P27652 whole entry, looked up): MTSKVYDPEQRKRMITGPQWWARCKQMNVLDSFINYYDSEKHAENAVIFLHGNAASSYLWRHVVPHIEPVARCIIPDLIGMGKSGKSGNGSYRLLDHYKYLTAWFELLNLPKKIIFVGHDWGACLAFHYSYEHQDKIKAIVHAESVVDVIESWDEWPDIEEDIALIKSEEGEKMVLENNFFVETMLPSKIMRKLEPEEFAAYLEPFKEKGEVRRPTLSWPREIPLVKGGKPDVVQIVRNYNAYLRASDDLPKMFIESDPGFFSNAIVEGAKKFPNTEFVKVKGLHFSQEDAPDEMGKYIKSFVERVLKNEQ
row,Compound,Potency
1,COc1cccc(-n2ncc3c(NN=Cc4ccc(C(=O)NCCN(C)C)cc4)ncnc32)c1,inactive
2,COC(=O)Nc1nc2ccc(Oc3cccc(NC(=O)Nc4cc(C(F)(F)F)ccc4F)c3)cc2[nH]1,inactive
3,COc1c(C(N)=O)cc(-c2ccc(Cl)cc2)cc1-c1ccc(S(N)(=O)=O)cc1,inactive
4,Fc1ccc(Nc2nccc(-c3c(-c4ccc(C(F)(F)F)cc4)nn4ncccc34)n2)cc1F,inactive
5,Fc1ccc(-c2nn3ncccc3c2-c2ccnc(Nc3ccc4c(c3)OCCO4)n2)cc1,inactive
6,Nc1ncnc2occ(-c3ccc(NC(=O)Nc4cccc(C(F)(F)F)c4)cc3)c12,inactive
7,CCn1c(-c2nonc2N)nc2c(C#CC(C)(C)O)ncc(OC3CCNCC3)c21,inactive
8,COc1cc(Nc2ncc(-c3ccccc3)o2)cc(OC)c1,inactive
9,CCn1c(-c2nonc2N)nc2c(C#CC(C)(C)O)ncc(OCC3CCNCC3)c21,inactive
10,CC(Oc1cc(-n2cnc3ccc(OCC(O)CO)cc32)sc1C(N)=O)c1ccccc1Cl (stereo not drawn),inactive
11,Nc1ccc(C#Cc2cncnc2Nc2ccc(OCc3cccc(F)c3)c(Cl)c2)cc1,inactive
12,O=S(=O)(CCNCc1ccc(-c2ccc3ncnc(Nc4ccc(OCc5cccc(F)c5)c(Cl)c4)c3c2)o1)c1ccccc1,inactive
13,O=C(Nc1n[nH]c2nnc(-c3cccnc3)cc12)C1CC1,inactive
14,CCn1c(-c2nonc2N)nc2ccncc21,inactive
15,O=C1NC(=O)C(c2ccc(Cl)cc2)=C1Nc1ccc(Cl)c(C(=O)O)c1,inactive
16,O=C1Nc2ccc(C(=O)c3ccco3)cc2/C1=C/c1cc(Cl)c(O)c(Cl)c1,16.3 µM (active)
17,CN(C)C(=O)OC1CNC(C#Cc2cc3ncnc(Nc4ccc(OCc5cccc(F)c5)c(Cl)c4)c3s2)C1 (stereo not drawn),inactive
18,CS(=O)(=O)CCNCc1ccc(-c2ccc3ncnc(Nc4ccc(OCc5ccccc5)c(Br)c4)c3c2)o1,inactive
19,COc1cc(Nc2ncc3c(C)nc(-c4cccc(C(F)(F)F)c4)n3n2)cc(OC)c1OC,inactive
20,O=C(OC1CNC(C#Cc2cc3ncnc(Nc4ccc5c(cnn5Cc5ccccc5)c4)c3s2)C1)N1CCOCC1 (stereo not drawn),inactive
21,Fc1ccc(-c2ncn(C3CCNCC3)c2-c2ccnc(Oc3ccc(Cl)cc3)n2)cc1,inactive
22,N#Cc1c(NC(=O)c2ccccc2F)sc2c1CCCC2,inactive
23,O=S(=O)(CCOCc1ccc(-c2ccc3ncnc(Nc4ccc(OCc5cccc(F)c5)c(Cl)c4)c3c2)o1)c1ccccc1,inactive
